Screens: PubChem, Buhrlage Lab, Dana-Farber Cancer Institute and Novartis Institutes for BioMedical Research (Cambridge, Mass)
USP30 block – blocks human USP30 ubiquitin-rhodamine cleavage | Q70CQ3 | purified USP30, Ub-rhodamine cleavage fluorescence | inhibition, % at 25 µM | actives 5.3% (n = 47,000) | AID 1645860
Target sequence (Q70CQ3 whole entry, looked up): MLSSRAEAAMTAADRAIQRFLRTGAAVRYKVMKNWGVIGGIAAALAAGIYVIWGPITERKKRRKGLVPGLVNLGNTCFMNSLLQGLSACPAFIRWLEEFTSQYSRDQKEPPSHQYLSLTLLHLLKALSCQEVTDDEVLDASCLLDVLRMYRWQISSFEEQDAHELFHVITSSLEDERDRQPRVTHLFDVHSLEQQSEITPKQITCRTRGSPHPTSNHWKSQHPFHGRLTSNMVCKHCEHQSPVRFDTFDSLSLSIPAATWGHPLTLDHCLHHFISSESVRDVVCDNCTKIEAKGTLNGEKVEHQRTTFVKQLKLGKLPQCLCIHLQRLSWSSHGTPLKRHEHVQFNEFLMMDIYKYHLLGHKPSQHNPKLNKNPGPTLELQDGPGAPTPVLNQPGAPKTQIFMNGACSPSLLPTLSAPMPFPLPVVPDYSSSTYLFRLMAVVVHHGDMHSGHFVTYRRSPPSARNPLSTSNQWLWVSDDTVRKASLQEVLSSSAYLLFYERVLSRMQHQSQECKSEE
USP28 inh – human USP28 deubiquitinase inhibition; actives 3% (n = 47,000); purified USP28, Ub-rhodamine cleavage fluorescence, 30 min; AID 1645857; inhibition, % at 25 µM
USP17 inh – human USP17-like deubiquitinase inhibition; A8MUK1; purified USP17, Ub-rhodamine cleavage fluorescence, 3 h; inhibition, % at 50 µM; actives 6.5% (n = 47,000)
An asterisk follows results filed as active; i = inactive; x = not tested or not shown. Compounds with a hit are over-represented: about 11% of the library has one in this group of screens. Rule as the data show it: active = inhibition above about 30%; inactive = the rest.

SMILES | USP30 block | USP28 inh | USP17 inh
O=C(Nc1ccc(F)cc1F)c1csc(-c2ccccc2)n1 | 20.8 | 15.3 | 82.6*
Cc1cc(C)c2[nH]c3c(c(=O)c2c1)CN(CC(=O)NCc1ccccc1)CC3 | -26.7 | -28.1 | -21.7
CCc1cccc(CC)c1NC(=O)CN1CCN(c2nc3ccccc3s2)CC1 | -8.8 | -12.5 | -4.0
Cc1ccc(N2CCN(CCc3nc4cc(NC(=O)NC5CCCCC5)ccc4n3C)CC2)cc1 | -14.4 | -12.3 | 5.8
CCCc1nc(SCC(=O)Nc2ccccc2)c2c(=O)n(C)c(=O)n(C)c2n1 | 30.7* | 11.6 | 24.3
Cc1ccccc1Cn1c(=O)n(Cc2ccco2)c(=O)c2ccccc21 | 26.2 | 15.0 | 27.7
COC(=O)c1ccccc1NC(=O)CNc1cc(Cl)ccc1N1CCOCC1 | -19.7 | -14.2 | -10.8
O=C(CC1C(=O)N(CC2CCCO2)c2nc3ccccc3n21)Nc1ccccc1F (configuration not stated) | 6.1 | 13.0 | 4.5
CC1(C)CC(NC(=O)N2CCOCC2)CC(C)(CNC(=O)N2CCOCC2)C1 (configuration not stated) | 18.5 | 3.2 | 2.1
COc1cc(OC)cc(C(=O)Nc2ccc(Cn3cncn3)cc2)c1 | -15.8 | 27.5 | -12.0
COc1ccc(NC(=O)c2oc3ccccc3c2NC(=O)C(C)Oc2ccccc2)c(OC)c1 (configuration not stated) | 14.3 | -0.7 | 0.3
Cc1ncc(-c2ccc(C)c(S(=O)(=O)Nc3cccc4c3CCCC4)c2)o1 | -7.8 | 23.8 | 0.3
CC12CCN(CC3CCCCC3)CCN1C(=O)N(Cc1ccccn1)C2=O (configuration not stated) | -5.5 | -3.8 | -9.0
O=C(Cc1ccc(-n2c(=O)c3ccccc3n(CC(=O)Nc3cc(Cl)cc(Cl)c3)c2=O)cc1)NCCc1ccccc1 | -87.8 | -7.7 | -2.3
COc1ccc(-c2cn3cccnc3n2)cc1NC(=O)c1cccc(C)c1 | -0.1 | -5.4 | 12.5
Cn1cc(C(=O)NCc2ccc3c(c2)OCO3)c(S(=O)(=O)N2CCCCC2)n1 | -8.7 | -12.3 | -70.7
O=C(Cc1ccccc1)Nc1cc(-c2nc3cnccc3o2)ccc1Cl | -38.7 | -19.2 | 15.0
Cc1ccc(S(=O)(=O)c2cnc3ccccc3c2N2CCOCC2)cc1 | 16.6 | 6.9 | 11.9
COc1nc2ccccc2nc1N1CCCC(C(=O)NCc2ccccc2)C1 (configuration not stated) | -12.3 | -7.9 | -2.4
Cc1ccc(-c2nc(-c3ccccc3)c(S(=O)(=O)CC(=O)Nc3ccc(F)c(Cl)c3)[nH]2)cc1 | 43.8* | 18.5 | 24.3
COc1ccc(NC(=O)Cn2c(CSc3ccc(C)cc3)nc3ccccc32)cc1 | -111.9 | 25.5 | 54.4*
COc1ccc(Cl)cc1S(=O)(=O)N1CCN=C1N1CCN(C)CC1 | 19.3 | 5.4 | 6.6
Cc1ccccc1OCCCn1c(C2CC(=O)N(Cc3ccccc3)C2)nc2ccccc21 (configuration not stated) | 48.6* | 15.2 | 18.6
C[C@@H](NS(=O)(=O)c1ccc(F)c(Cl)c1)C(=O)NCc1cscn1 | -0.2 | -2.9 | -0.7
Cc1ccc(NC(=O)C2CCCN(C(=O)c3cc(-c4cccnc4)n[nH]3)C2)cc1 (configuration not stated) | 1.9 | -0.7 | 1.9
SMILES | USP30 block | USP28 inh | USP17 inh
Cc1ccc(Cn2c(=O)c3ccccc3n3c(CCC(=O)N4CCN(c5ccccn5)CC4)nnc23)cc1 | 55.0* | 27.2 | 43.2*
CC1(C)OC(=O)[C@@]2(C)N[C@]1(C)C[C@@H]2C(=O)Nc1ccccc1 | 6.0 | 0.9 | 4.0
Cc1ccc(Cn2nnc(C(=O)N3CCCC3)c2-n2cccc2)cc1 | -30.9 | 13.2 | 9.2
CCOc1cc2[nH]c(=O)n(CCC(=O)NCCc3ccc(OC)c(OC)c3)c(=O)c2cc1OCC | 6.3 | -7.1 | 4.6
O=C(CSc1nc2cc(S(=O)(=O)Nc3ccccc3Cl)ccc2o1)Nc1ccc(N2CCOCC2)cc1 | 53.2* | 22.5 | x
O=C(Nc1ccc(Cl)cc1)Nc1cccn2ncnc12 | 51.7* | 38.9* | 15.7
COc1ccc(/C=C/C(=O)Nc2ccc3c(c2)OCCO3)cc1 | x | x | -3.0
Cc1cccc(OCC(=O)Nc2nc3c(s2)CCCC3)c1 | 24.4 | 48.4* | 13.3
COc1ccc(NC(=O)CSc2nc3ccccc3c3nc(C)nn23)cc1 | 13.8 | 11.7 | 16.6
Cc1ccc(-c2nc3nc(C)c(Cc4ccccc4)c(=O)n3[nH]2)cc1 | 14.8 | 4.8 | 28.4
CC(NC(=O)c1noc2c1CCc1sccc1-2)c1ccccc1 (configuration not stated) | 3.4 | 16.0 | -4.7
Cc1cccc(C(=O)Nc2ccc3c(c2)nc(CCN2CCN(C)CC2)n3C)c1 | 13.3 | 6.6 | 0.5
CC(C)C(=O)N1CCCCCC1c1ccn(C)n1 (configuration not stated) | -4.4 | -9.4 | -0.1
CNC(=O)CC1NC(=O)c2csc(n2)-c2ccc(-c3nc(C4=NC(C(=O)N5CCCC5C(N)=O)CO4)cs3)nc2-c2csc(n2)-c2csc(n2)C(C(O)c2ccccc2)NC(=O)CNC(=O)c2nc(sc2COC)C(C(C)C)NC(=O)c2nc1sc2C (configuration not stated) | 5.7 | 42.4* | 74.9*
COc1ccc(CN2CCCC23CCCN(C(=O)CCc2cccnc2)C3)cc1F (configuration not stated) | 96.3* | 92.6* | 41.5*
Cc1cc(C)n2cnc(C#N)c2n1 | 7.0 | -2.2 | 3.3
CC(=O)c1cccc(N[C@H]2[C@H](N)C3(NC(=O)O[C@H]3C)[C@@](C)(O)[C@@]2(O)COC(=O)c2c(C)cccc2O)c1 (some centres not stated) | -18.4 | -8.8 | -29.9
CC(NC(=O)COc1ccc2oc3ccccc3c2c1)c1ccccc1 (configuration not stated) | 22.2 | -0.7 | 41.9*
Cc1cc(NC(=O)c2ccc(C(F)(F)F)cc2)no1 | 39.5* | 6.3 | 12.9
Cc1ccc(Cn2c(=O)c3ccccc3n3c(CCC(=O)N4CCOCC4)nnc23)cc1 | 14.0 | -1.4 | -4.8
O=C(Cn1c(=O)n(Cc2ccc3c(c2)OCO3)c(=O)c2ncccc21)NCc1ccccc1 | 84.9* | 61.7* | 75.9*
Cc1ccc(NC(=O)c2cnc(N3CCCC3)nc2C)c(C)c1 | 0.4 | -8.7 | -1.1
O=C(Nc1nc2c(s1)CCC2)c1cccc(N2CCNC2=O)c1 | -42.1 | 30.7* | 42.4*
CN1C(=O)c2ccccc2C1(Nc1ccccn1)c1ccccc1 (configuration not stated) | 13.3 | 6.7 | 1.7
CC(=O)Nc1ccc(C(=O)/C=C2\NCCc3cc4c(cc32)OCCCO4)cc1 | -271.7 | -72.8 | -141.0
SMILES | USP30 block | USP28 inh | USP17 inh
Cc1cc(=O)oc2cc(OCC(=O)NC(C)CCc3ccccc3)ccc12 (configuration not stated) | -0.4 | -1.0 | -5.7
O=C(O)CC1(CC(=O)NCc2ccc(F)cc2)CCCCC1 | 21.2 | 8.8 | 11.0
Cc1ccc2nc(-c3cccc(NC(=O)C(C)C)c3)[nH]c2c1 | 20.7 | 26.3 | 49.2*
COc1cccc(CNC(=O)c2ccc3ncnc(N4CCCC4)c3c2)c1 | 14.2 | -0.9 | -3.2
O=C(Nc1nc2c(s1)CCCC2)c1cccc(Cl)c1Cl | -1.6 | 38.4* | 15.9
O=C(COC(=O)c1nn(-c2ccccc2)c(=O)c2ccccc12)c1ccc2c(c1)OCCO2 | -12.1 | -10.6 | -5.7
COc1ccc(NS(=O)(=O)c2ccc(NC(=O)Nc3ccc(Cl)cc3)cc2)cc1 | 29.1 | 42.0* | 56.1*
